# Counter-ions that a name gives are not always drawn.
# Tested on: P. vulgatus RND KO
# Experiment: growth AUC normalised to DMSO control (median) (fraction of control); higher = less growth inhibition, active = hit call of the paper
# Conditions: 20 µM;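 active = normalised median growth AUC below 0.1 of DMSO control; inactive = AUC 0.1 or higher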
# Outline: (§1)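 Each strain went through two overnight passages under anaerobic conditions before growth in mGAM in 96-well plates, starting at OD578 0.01, with each compound from the approved-drug library at 20 μM and 1% DMSO. Inside an anaerobic incubator, OD578 was recorded every hour for 24 h. Growth curves were cut off at entry into stationary phase, and the area under the curve was calculated by the trapezoidal rule and normalised to vehicle wells on the same plate. Reported values are medians of three biological replicates.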
# 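Also: active when median AUC fell below 0.1.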
row,Compound,growth AUC normalised to DMSO control
1,O=C(CCCN1CCC(n2c(=O)[nH]c3ccccc32)CC1)c1ccc(F)cc1 [Benperidol],1.01 (inactive)
2,C[N+](C)(C)CCCCCCCCCC[N+](C)(C)C [Decamethonium bromide],0.997 (inactive)
3,CCN[C@@H](C)Cc1cccc(C(F)(F)F)c1 [Dexfenfluramine hydrochloride],1 (inactive)
4,C=C(C)[C@@H]1[C@H]2OC(=O)[C@@H]1[C@]1(O)C[C@H]3O[C@]34C(=O)O[C@H]2[C@]14C [Picrotoxinin],1.03 (inactive)
5,CC(C)(C)NCC(O)c1ccccc1Cl (stereo unspecified) [Tulobuterol hydrochloride],0.991 (inactive)
6,Fc1ccc(C(OCCN2CCN(CCCc3ccccc3)CC2)c2ccc(F)cc2)cc1,0.994 (inactive)
7,C=C1CC[C@@]2(O)[C@H]3Cc4ccc(O)c5c4[C@@]2(CCN3CC2CC2)[C@H]1O5 [Nalmefene hydrochloride],1 (inactive)
8,C1CCc2nnnn2CC1 [Pentylenetetrazole],1.03 (inactive)
9,CCOC(=O)c1cncn1[C@H](C)c1ccccc1 [Etomidate],1.07 (inactive)
10,CC(C)CC(N(C)C)C1(c2ccc(Cl)cc2)CCC1 (stereo unspecified) [Sibutramine hydrochloride],1.02 (inactive)
11,C[N+]12CCC(CC1)C(OC(=O)C(O)(c1ccccc1)c1ccccc1)C2 (stereo unspecified) [Clidinium bromide],1.03 (inactive)
12,CN(C)[C@@H]1C(=O)C(C(N)=O)=C(O)[C@@]2(O)C(=O)C3=C(O)c4c(O)ccc(Cl)c4[C@@](C)(O)[C@H]3C[C@@H]12 [Chlortetracycline hydrochloride],0.0183 (active)
13,C[N+]1(C)[C@@H]2CC[C@H]1C[C@@H](OC(=O)C(CO)c1ccccc1)C2 (stereo partly specified) [Methylatropine nitrate],1.02 (inactive)
14,CC(C)N(CCC(C(N)=O)(c1ccccc1)c1ccccn1)C(C)C (stereo unspecified) [Disopyramide],1 (inactive)
15,CNC(=O)Oc1ccc2c(c1)[C@]1(C)CCN(C)[C@@H]1N2C [Eserine hemisulfate salt],1.07 (inactive)
16,CN1[C@@H]2CC[C@H]1C[C@@H](OC(=O)C(CO)c1ccccc1)C2 (stereo partly specified) [Atropine sulfate monohydrate],1.04 (inactive)
17,COc1ccc(C(CN(C)C)C2(O)CCCCC2)cc1 (stereo unspecified) [Venlafaxine],0.997 (inactive)
18,NCCc1c[nH]c2ccc(O)cc12 [Serotonin hydrochloride],1.04 (inactive)
19,CC(CCc1ccccc1)NC(C)C(O)c1ccc(O)cc1 (stereo unspecified) [Nylidrin],1 (inactive)
20,C[N+]1(C)CCOC(O)(c2ccc(-c3ccc(C4(O)C[N+](C)(C)CCO4)cc3)cc2)C1 (stereo unspecified) [Hemicholinium bromide],1 (inactive)
21,CC(=O)O[C@H]1C[C@@H]2CC[C@@H]3[C@H](CC[C@@]4(C)[C@H]3C[C@H]([N+]3(C)CCCCC3)[C@@H]4OC(C)=O)[C@@]2(C)C[C@@H]1[N+]1(C)CCCCC1 [Pancuronium bromide],1.01 (inactive)
22,O=C1CC[C@@]2(O)[C@H]3Cc4ccc(O)c5c4[C@@]2(CCN3CC2CC2)[C@H]1O5 [Naltrexone hydrochloride dihydrate],0.994 (inactive)
23,CC(Cc1ccccc1)NCCC(c1ccccc1)c1ccccc1 (stereo unspecified) [Prenylamine lactate],1.04 (inactive)
24,CCC1(CC)C(=O)C=CNC1=O [Pyrithyldione],1.01 (inactive)
25,COc1cc2c(c(OC)c1OC)-c1ccc(OC)c(=O)cc1[C@@H](NC(C)=O)CC2 [Colchicine],0.988 (inactive)
26,COc1cc([C@@H]2c3cc4c(cc3[C@H](O)[C@H]3COC(=O)[C@H]23)OCO4)cc(OC)c1OC [Podophyllotoxin],1 (inactive)
27,Oc1ccc2c3c1O[C@H]1[C@@H](O)CC[C@@]4(O)[C@@H](C2)N(CC2CCC2)CC[C@]314 [Nalbuphine hydrochloride],0.997 (inactive)

# Tested on: P. vulgatus WT
# Experiment: as above
# Conditions: 20 µM
# Outline: as §1
row,Compound,growth AUC normalised to DMSO control
1,C=CCC1(CC(C)C)C(=O)NC(=O)NC1=O [Butalbital],0.998 (inactive)
2,CC1C=CC=CCCC=CC=CC=CC=CC(OC2OC(C)C(O)C(N)C2O)CC2OC(O)(CC(O)C(O)CCC(O)CC(O)CC(O)CC(=O)OC(C)C(C)C1O)CC(O)C2C(=O)O (stereo unspecified) [Nystatine],0.996 (inactive)
3,O=C(CCCN1CCC2(CC1)C(=O)NCN2c1ccccc1)c1ccc(F)cc1 [Spiperone],0.988 (inactive)
4,COc1ccc(OC)c(C(O)C(C)N)c1 (stereo unspecified) [Methoxamine hydrochloride],0.0385 (active)
5,CC(C)(C)NCC(O)c1cc(Cl)c(N)c(Cl)c1 (stereo unspecified) [Clenbuterol hydrochloride],1.01 (inactive)
6,COc1ccc(CN2CCNCC2)c(OC)c1OC [Trimetazidine dihydrochloride],1.01 (inactive)
7,CC[N+]1(C)CCCC(OC(=O)C(O)(c2ccccc2)c2ccccc2)C1 (stereo unspecified) [Pipenzolate bromide],1.02 (inactive)
8,NCC(O)c1ccc(O)cc1 (stereo unspecified) [Octopamine hydrochloride],1.03 (inactive)
9,CC(=O)NC1CCSC1=O (stereo unspecified) [Citiolone],1.04 (inactive)
10,O=[N+]([O-])O[C@@H]1CO[C@H]2[C@@H]1OC[C@@H]2O [Isosorbide mononitrate],0.958 (inactive)
11,C=C1C[C@@H]2[C@H](CC[C@]3(C)C(=O)CC[C@@H]23)[C@@]2(C)C=CC(=O)C=C12 [Exemestane],0.969 (inactive)
12,O=c1c2ccccc2[se]n1-c1ccccc1 [Ebselen],1.02 (inactive)
13,O=C(CCCN1CCC(n2c(=O)[nH]c3ccccc32)CC1)c1ccc(F)cc1 [Benperidol],1.02 (inactive)
14,C[N+](C)(C)CCCCCCCCCC[N+](C)(C)C [Decamethonium bromide],1.07 (inactive)
15,CCN[C@@H](C)Cc1cccc(C(F)(F)F)c1 [Dexfenfluramine hydrochloride],1.02 (inactive)
16,C=C(C)[C@@H]1[C@H]2OC(=O)[C@@H]1[C@]1(O)C[C@H]3O[C@]34C(=O)O[C@H]2[C@]14C [Picrotoxinin],1.03 (inactive)
17,CC(C)(C)NCC(O)c1ccccc1Cl (stereo unspecified) [Tulobuterol hydrochloride],1.01 (inactive)
18,Fc1ccc(C(OCCN2CCN(CCCc3ccccc3)CC2)c2ccc(F)cc2)cc1,0.966 (inactive)
19,C=C1CC[C@@]2(O)[C@H]3Cc4ccc(O)c5c4[C@@]2(CCN3CC2CC2)[C@H]1O5 [Nalmefene hydrochloride],1.03 (inactive)
20,C1CCc2nnnn2CC1 [Pentylenetetrazole],1.06 (inactive)

row,Compound,growth AUC normalised to DMSO control
1,CCOC(=O)c1cncn1[C@H](C)c1ccccc1 [Etomidate],1.1 (inactive)
2,CC(C)CC(N(C)C)C1(c2ccc(Cl)cc2)CCC1 (stereo unspecified) [Sibutramine hydrochloride],1.02 (inactive)
3,C[N+]12CCC(CC1)C(OC(=O)C(O)(c1ccccc1)c1ccccc1)C2 (stereo unspecified) [Clidinium bromide],0.999 (inactive)
4,CN(C)[C@@H]1C(=O)C(C(N)=O)=C(O)[C@@]2(O)C(=O)C3=C(O)c4c(O)ccc(Cl)c4[C@@](C)(O)[C@H]3C[C@@H]12 [Chlortetracycline hydrochloride],0.0152 (active)
5,C[N+]1(C)[C@@H]2CC[C@H]1C[C@@H](OC(=O)C(CO)c1ccccc1)C2 (stereo partly specified) [Methylatropine nitrate],1.04 (inactive)
6,CC(C)N(CCC(C(N)=O)(c1ccccc1)c1ccccn1)C(C)C (stereo unspecified) [Disopyramide],0.998 (inactive)
7,CNC(=O)Oc1ccc2c(c1)[C@]1(C)CCN(C)[C@@H]1N2C [Eserine hemisulfate salt],1.06 (inactive)
8,CN1[C@@H]2CC[C@H]1C[C@@H](OC(=O)C(CO)c1ccccc1)C2 (stereo partly specified) [Atropine sulfate monohydrate],1.07 (inactive)
9,COc1ccc(C(CN(C)C)C2(O)CCCCC2)cc1 (stereo unspecified) [Venlafaxine],0.999 (inactive)
10,NCCc1c[nH]c2ccc(O)cc12 [Serotonin hydrochloride],1.08 (inactive)
11,CC(CCc1ccccc1)NC(C)C(O)c1ccc(O)cc1 (stereo unspecified) [Nylidrin],0.998 (inactive)
12,C[N+]1(C)CCOC(O)(c2ccc(-c3ccc(C4(O)C[N+](C)(C)CCO4)cc3)cc2)C1 (stereo unspecified) [Hemicholinium bromide],1.02 (inactive)
13,CC(=O)O[C@H]1C[C@@H]2CC[C@@H]3[C@H](CC[C@@]4(C)[C@H]3C[C@H]([N+]3(C)CCCCC3)[C@@H]4OC(C)=O)[C@@]2(C)C[C@@H]1[N+]1(C)CCCCC1 [Pancuronium bromide],1.04 (inactive)
14,O=C1CC[C@@]2(O)[C@H]3Cc4ccc(O)c5c4[C@@]2(CCN3CC2CC2)[C@H]1O5 [Naltrexone hydrochloride dihydrate],1.02 (inactive)
15,CC(Cc1ccccc1)NCCC(c1ccccc1)c1ccccc1 (stereo unspecified) [Prenylamine lactate],1.04 (inactive)
16,CCC1(CC)C(=O)C=CNC1=O [Pyrithyldione],1 (inactive)
17,COc1cc2c(c(OC)c1OC)-c1ccc(OC)c(=O)cc1[C@@H](NC(C)=O)CC2 [Colchicine],0.986 (inactive)
18,COc1cc([C@@H]2c3cc4c(cc3[C@H](O)[C@H]3COC(=O)[C@H]23)OCO4)cc(OC)c1OC [Podophyllotoxin],1.02 (inactive)
19,Oc1ccc2c3c1O[C@H]1[C@@H](O)CC[C@@]4(O)[C@@H](C2)N(CC2CCC2)CC[C@]314 [Nalbuphine hydrochloride],0.966 (inactive)

# Reference: the supplement of paper PMC12350171
